# Assay results: publication PMC4336329 (PLoS ONE, 2015)
# Out of some 310,000 compounds screened, about 14,000 (4.5%) showed an effect of 50% or more. Effects have a minus sign here. This is one part of a sample in which strong results are shown more often than they occur.
# Biological target: human ether-à-go-go-related gene (hERG) potassium channel (human, UniProt Q12809)
# Experiment: primary screen, population patch clamp on CHO cells stably expressing hERG; higher = less effect of the substance
# 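Further: peak tail current of the secondary pulse compared with the same well before compound.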
# human ether-à-go-go-related gene (hERG) potassium channel, sequence (Q12809 whole entry, looked up): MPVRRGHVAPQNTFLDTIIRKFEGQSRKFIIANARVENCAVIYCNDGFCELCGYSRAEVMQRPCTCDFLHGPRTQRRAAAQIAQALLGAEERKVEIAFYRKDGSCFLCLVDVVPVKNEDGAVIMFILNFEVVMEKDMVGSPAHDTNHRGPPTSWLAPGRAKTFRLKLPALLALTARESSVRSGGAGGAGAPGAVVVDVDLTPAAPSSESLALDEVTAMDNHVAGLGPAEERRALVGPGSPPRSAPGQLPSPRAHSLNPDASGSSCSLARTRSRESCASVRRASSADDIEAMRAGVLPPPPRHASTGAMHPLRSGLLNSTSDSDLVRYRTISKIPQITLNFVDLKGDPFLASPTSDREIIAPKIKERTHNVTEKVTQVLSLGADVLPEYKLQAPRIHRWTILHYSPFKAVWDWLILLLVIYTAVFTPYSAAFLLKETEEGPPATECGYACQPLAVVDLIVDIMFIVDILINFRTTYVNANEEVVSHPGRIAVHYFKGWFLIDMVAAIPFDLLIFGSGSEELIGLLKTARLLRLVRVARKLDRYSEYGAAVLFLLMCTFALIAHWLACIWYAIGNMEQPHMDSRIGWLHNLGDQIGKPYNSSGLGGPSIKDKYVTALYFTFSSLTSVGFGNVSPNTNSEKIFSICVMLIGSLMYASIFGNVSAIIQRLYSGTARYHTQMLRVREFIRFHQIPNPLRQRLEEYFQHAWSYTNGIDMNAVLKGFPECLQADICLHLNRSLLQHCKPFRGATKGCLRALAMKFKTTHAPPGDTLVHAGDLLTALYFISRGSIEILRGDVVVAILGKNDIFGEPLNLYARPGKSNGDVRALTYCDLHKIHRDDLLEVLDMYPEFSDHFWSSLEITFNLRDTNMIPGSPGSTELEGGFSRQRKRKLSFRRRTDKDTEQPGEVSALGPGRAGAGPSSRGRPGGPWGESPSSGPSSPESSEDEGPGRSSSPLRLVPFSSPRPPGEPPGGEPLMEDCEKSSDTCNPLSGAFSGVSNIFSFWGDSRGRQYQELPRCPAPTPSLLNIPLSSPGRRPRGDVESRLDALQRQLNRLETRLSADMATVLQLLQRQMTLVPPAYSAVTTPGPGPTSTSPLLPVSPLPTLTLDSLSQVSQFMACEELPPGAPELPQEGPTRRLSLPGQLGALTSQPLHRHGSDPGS
row,SMILES,"hERG current change (%, negative = inhibition) at 10uM [%]"
1,CCCNC(=O)N1c2ccccc2Sc2ccccc21,10.5
2,CCN1CCCC1CNC(=O)CSc1cc(=O)n(C)c2cc(Cl)ccc12 (centres unmarked),-32.7
3,Cc1cccc(N2CCN(C(=O)C3CCN(c4nnc(-n5cccc5)s4)CC3)CC2C)c1 (centres unmarked),-55.8
4,CCn1cc(C(=O)NCCCN(CC(C)C)CC(C)C)c(=O)c2cc(S(=O)(=O)N3CCOCC3)ccc21,-11.3
5,CC1CCCN(CCCOc2ccc([N+](=O)[O-])cc2)C1.O=C(O)C(=O)O (centres unmarked),-74.7
6,CCN(CC)S(=O)(=O)c1cccc(-c2nnc(SCC#N)n2Cc2ccccc2)c1,-25.5
7,O=C(C[n+]1cc(-c2ccc(Cl)cc2)n2c1CCC2)N1c2ccccc2Sc2ccccc21.[Cl-],-22.1
8,CCOC(=O)c1ccc(NC(=O)NCCc2cnc[nH]2)cc1,4.44
9,CCn1cc(C(=O)NCc2ccc3c(c2)OCO3)c(=O)c2cc(F)c(N3CCN(C)CC3)cc21,-37.2
10,COc1ccc(N2CCN(C(=O)CCSCc3ccccc3F)CC2)cc1,-28.1
11,N=c1c(S(=O)(=O)c2ccc(Cl)cc2)cc2c(=O)n3ccccc3nc2n1CC1CCCO1 (centres unmarked),-13.3
12,CCc1ccccc1NC(=O)CN1CCN(CC(=O)Nc2ccc(-c3ccccc3)cc2)CC1,-53.3
13,O=S(=O)(c1ccc2ccccc2c1)N1CCN=C1SCc1cccnc1,-43.9
14,CN(C(=O)CC1C(=O)NCCN1Cc1ccc(F)cc1Cl)C1CCCCC1 (centres unmarked),-2.68
15,CC(C)(C)N/C=C(\C#N)S(=O)(=O)c1ccc(Br)cc1,-10.5
16,CC(C)(C)c1ccccc1NC(=O)COC(=O)CN1C(=O)NC2(CCCC2)C1=O,15.8
17,O=C(CN1CCCC1)Nc1ccc(S(=O)(=O)N2CCCCC2)cc1,4.2
18,Cc1nc(N)nc(SCc2ccc([N+](=O)[O-])cc2)c1N,-74.6
19,COc1ccc(C(CNC(=O)C(C)(C)Oc2ccc(Cl)cc2)N2CCCCC2)cc1 (centres unmarked),-53.8
20,CC1(C)CC2(CCO1)OC(=O)CC2C(=O)Nc1cccc2ccccc12 (centres unmarked),12
21,c1ccc2c(c1)OCCOCCOCCO2,10

row,SMILES,"hERG current change (%, negative = inhibition) at 10uM [%]"
1,Cc1ccc(C)c(NC(=S)N2CCC(NC(=O)c3cccc(F)c3)CC2)c1,1.08
2,NC(=O)CCCSc1nc2ccccc2[nH]1,13.3
3,CC(=O)CSc1nnc(-c2ccco2)n1-c1ccccc1,-11.7
4,CCOC(=O)c1cccc(NC(=O)c2c(O)[nH]c(=O)[nH]c2=O)c1,-2.88
5,CCN(CC)CCn1c2ccccc2c2nc(C)sc21,-30.6
6,CC1CCN(CCOCCOc2ccccc2-c2ccccc2)CC1,-57.2
7,COc1ccc(CN2CCCN(C)CC2)c(OC)c1C,11.1
8,Cc1nnc(SC(C)C(=O)Nc2ncc(Cl)cc2Cl)n1Cc1ccccc1 (centres unmarked),-67.8
9,O=C(C1CCCN(CCCc2ccccc2)C1)N1CCCCC1 (centres unmarked),-38.8
10,CC(C)CN1CCN(Cc2cccc3ncccc23)CC1CCO (centres unmarked),-2.49
11,CN1CCN(CC(C)(C)NS(=O)(=O)c2ccc(Cl)cc2)CC1,-20.4
12,CCNC(=S)N1CCN(c2ccc([N+](=O)[O-])cc2)CC1,-64.5
13,CCOC(=O)C1C(=O)C=C(c2ccc([N+](=O)[O-])cc2)CC1c1ccccc1 (centres unmarked),-63.5
14,CCCN1CCC(=NNC(=O)CSc2cc(C)c(Br)cc2C)CC1,-28
15,CC/C(O)=C1\C(=O)CC(c2ccccc2)CC1=NCCC(=O)O (centres unmarked),15.6
16,Cc1ccc(Nc2nc(N)nc(CN3CCCCCC3)n2)c(C)c1,-45.8
17,Cc1c(NC(=O)c2cnn3cccnc23)c(=O)n(-c2ccccc2)n1C,4.45
18,Nc1ccc2nc(SCC(=O)N3CCOCC3)sc2c1,17
19,COc1cccc(C(=O)N2CCOCC2)c1,20.2
20,CCN(CC)S(=O)(=O)c1ccc(N2Cc3ccccc3C2=N)cc1,-40.5
